The panel holds about 83,000 compounds, 20% with a hit somewhere; the sample as a whole holds those more often.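 Assay: single dose, 48 h. Readout: percent growth (0 = no net growth; negative = cell death). Active: <10.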 Values without a mark were called inactive. The source made the active and inactive calls.
These compounds were tested on MCF7 breast (assay: NCI-60 one-dose screen, 48 h (100 = growth as untreated, 0 = no growth, -100 = all killed)). Settings: 10 µM unless noted.

For `Cc1ccc(CCC(=O)Nc2ncc(Cc3cc(Cl)ccc3Cl)s2)o1`, which growth is on record?
The growth was 13%.

For `c1ccc2c(c1)nc(CN1CCOCC1)n1cc(N3CCCC3)nc21`, which growth is on record?
Its growth is 96.5%.

`COc1ccc(-c2c(N)n[nH]c2-c2ccc(Cl)cc2O)cc1OC` was tested. Which growth did it give?
Its growth is 86%.

Which growth does the source give for `COc1cc2nc(Cl)nc(Nc3ccc(S(=O)(=O)Nc4nccs4)cc3)c2cc1OC` here?
Its growth is 103%.

How did the growth turn out when `CS(=O)c1cccc(-c2ccc3nc(N)n(-c4ccc(C(F)(F)F)cc4)c(=O)c3c2)c1` (stereo unspecified) was run?
The growth was 104%.

Which growth does the source give for `NCCCNc1nc2ccccc2c2c(=O)c3cccc(Cl)c3sc12` here?
Its growth is -86.6% (active).

Which growth does the source give for `CCCCCCCCCCCCCCCCCC1=NCCN1CCOC1=C(Cl)C(=O)c2ccccc2C1=O` here?
Its growth is 65.6%.

With `Cc1ccc(Nc2ccc(Nc3ccc(C)cc3)c3c2C(=O)c2cccc(O)c2C3=O)cc1` as the compound, how does the growth read?
The growth was 87.6%.

How did the growth turn out when `O=Cc1c[nH]c2ccc(-c3csc4ccccc34)cc12` was run?
Its growth is 40.2%.

`COc1ccc2[nH]c(O)c(/C=c3/cc4c(c(-c5cc(OC)c(OC)c(OC)c5)n3)=Nc3ccccc3-4)c2c1` was tested. Which growth did it give?
Its growth is 23.4%.

With `NC(=N\N=C/c1cccc([N+](=O)[O-])c1)/C(N)=N\N=C/c1cccc([N+](=O)[O-])c1` as the compound, how does the growth read?
The growth was 12.9%.

Which growth does the source give for `NS(=O)(=O)c1cnccc1Sc1ccncc1S(N)(=O)=O` here?
Its growth is 88.9%.

With `COc1ccc(CN2C(=O)C(Cl)=C(Nc3cccc(C(F)(F)F)c3)C2=O)cc1` as the compound, how does the growth read?
Its growth is 29.5%.

With `O=C(/C=C/c1ccco1)c1ccc(Nc2nc(Nc3ccc(F)cc3)nc(Nc3ccc(Cl)cc3)n2)cc1` as the compound, how does the growth read?
Its growth is 33.4%.

With `CCC1(C2CCCC2)NC(=O)NC1=O` (stereo unspecified) as the compound, how does the growth read?
The growth was 83.9%.

How did the growth turn out when `COc1cc2c(cc1-c1c(C)noc1C)ncc1nc(C3CCC(F)(F)CC3)n(C3CCC(OC(F)F)CC3)c12` (stereo unspecified) was run?
Its growth is 26.2%.

Which growth does the source give for `O=C1Nc2ccc(F)cc2C12Nc1cc(Cl)ccc1S2` (stereo unspecified) here?
Its growth is 60.3%.

With `COc1cccc(-c2nn(-c3ccccc3)cc2-c2ccnc(NCCNC(=O)Nc3ccc(Cl)c(Cl)c3)c2)c1` as the compound, how does the growth read?
The growth was 6.67% (active).

How did the growth turn out when `O=C(Nc1ccccc1Cl)Oc1ccc(-c2ccccc2)cc1` was run?
Its growth is 110%.

With `O=c1c2c3c(sc2n2c(-c4cn(-c5ccccc5)nc4-c4ccc(Cl)cc4)nnc2n1Cc1ccccc1)CCCC3` as the compound, how does the growth read?
The growth was 75.4%.

`CCOC(=O)c1c2ncccc2n2c(=O)n(-c3ccccc3C)nnc12` was tested. Which growth did it give?
Its growth is 77.5%.

For `C=C1C(=O)O[C@H]2[C@H]1CC/C(COC(=O)C(=O)c1c[nH]c3ccccc13)=C\CC[C@@]1(C)O[C@@H]21`, which growth is on record?
Its growth is -16.9% (active).

Which growth does the source give for `CCCCOc1nc2ccccc2cc1C1CNC(=O)c2ccccc2N1` (stereo unspecified) here?
The growth was 21.2%.

For `CCCCCCCC/C=C\CCCCCCCCOc1ccccc1CC(=O)NCC[N+](C)(C)C`, which growth is on record?
Its growth is 73%.

Which growth does the source give for `O=C1NC(=Nc2ccc(Cl)cc2)S/C1=C\c1cn(-c2ccccc2)nc1-c1ccccc1` here?
The growth was 69.1%.

`CC(C)(C)CC(C)(C)Nc1c(-c2ccncc2)nc2cnccn12` was tested. Which growth did it give?
Its growth is 96.5%.

`Fc1ccc(CNc2c3ccccc3nc3ccccc23)cc1F` was tested. Which growth did it give?
The growth was 12.9%.

`Cc1cc(NCc2cc(Nc3ccnc4cc(Cl)ccc34)ccc2F)nc(N2CCN(c3ccccc3)CC2)n1` was tested. Which growth did it give?
Its growth is 23.9%.

How did the growth turn out when `COc1ccc2c(c1)O/C(=C\c1cccc(OCC(=O)Nc3nc4ccccc4s3)c1)C2=O` was run?
Its growth is 73.7%.

For `CC(CN1CCCCC1)C(=O)c1ccccc1` (stereo unspecified), which growth is on record?
The growth was 91%.

How did the growth turn out when `CCN(CC)CCCNc1ccc(Nc2ccc(OC)cc2)cc1` was run?
The growth was 110%.

`C=C1C(=O)O[C@H]2[C@H]1CC/C(CNC(=O)/C=C/c1ccc(Cl)cc1Cl)=C\CC[C@@]1(C)O[C@@H]21` was tested. Which growth did it give?
Its growth is -59.9% (active).

For `COc1cc(/C=C/C(=O)c2ccc(Nc3nc(Nc4ccc(F)cc4)nc(Nc4ccc(Cl)cc4)n3)cc2)cc(OC)c1OC`, which growth is on record?
Its growth is 28.5%.

With `O=C1Nc2ccccc2/C1=C/c1cn(C(=O)c2c(Cl)cccc2Cl)c2ccccc12` as the compound, how does the growth read?
Its growth is 22.9%.

Which growth does the source give for `O=C(c1ccccc1)c1c(/C=C/c2ccc(Cl)cc2)nc2ccccc2c1/C=C/c1cccs1` here?
Its growth is 92.3%.

How did the growth turn out when `CCCc1cc2c(=O)c(C(=O)OC)c[nH]c2cc1N(CC)CC` was run?
Its growth is 80.2%.

`Clc1ccc(-c2c3ccc(=[N+]4CCCCC4)cc-3oc3cc(N4CCCCC4)ccc23)cc1` was tested. Which growth did it give?
The growth was -73.9% (active).

For `Cc1ccccc1NC(=O)N/C(N)=N/c1nc(-c2cccc([N+](=O)[O-])c2)cs1`, which growth is on record?
Its growth is 22.4%.

Each compound was assayed on HCT-116 colon in the same assay as above. Settings: 10 µM unless noted.

How did the growth turn out when `Cc1ccc(CCC(=O)Nc2ncc(Cc3cc(Cl)ccc3Cl)s2)o1` was run?
Its growth is 9.11% (active).

How did the growth turn out when `c1ccc2c(c1)nc(CN1CCOCC1)n1cc(N3CCCC3)nc21` was run?
The growth was 93.5%.

For `COc1ccc(-c2c(N)n[nH]c2-c2ccc(Cl)cc2O)cc1OC`, which growth is on record?
The growth was 90.1%.

How did the growth turn out when `COc1cc2nc(Cl)nc(Nc3ccc(S(=O)(=O)Nc4nccs4)cc3)c2cc1OC` was run?
The growth was 95%.

`CS(=O)c1cccc(-c2ccc3nc(N)n(-c4ccc(C(F)(F)F)cc4)c(=O)c3c2)c1` (stereo unspecified) was tested. Which growth did it give?
The growth was 100%.

Which growth does the source give for `NCCCNc1nc2ccccc2c2c(=O)c3cccc(Cl)c3sc12` here?
The growth was -92% (active).

With `CCCCCCCCCCCCCCCCCC1=NCCN1CCOC1=C(Cl)C(=O)c2ccccc2C1=O` as the compound, how does the growth read?
The growth was 43.6%.

With `Cc1ccc(Nc2ccc(Nc3ccc(C)cc3)c3c2C(=O)c2cccc(O)c2C3=O)cc1` as the compound, how does the growth read?
The growth was 99%.

With `O=Cc1c[nH]c2ccc(-c3csc4ccccc34)cc12` as the compound, how does the growth read?
Its growth is 21.2%.

Which growth does the source give for `COc1ccc2[nH]c(O)c(/C=c3/cc4c(c(-c5cc(OC)c(OC)c(OC)c5)n3)=Nc3ccccc3-4)c2c1` here?
Its growth is 36.8%.

For `NC(=N\N=C/c1cccc([N+](=O)[O-])c1)/C(N)=N\N=C/c1cccc([N+](=O)[O-])c1`, which growth is on record?
The growth was 37.4%.

How did the growth turn out when `NS(=O)(=O)c1cnccc1Sc1ccncc1S(N)(=O)=O` was run?
Its growth is 106%.

Which growth does the source give for `COc1ccc(CN2C(=O)C(Cl)=C(Nc3cccc(C(F)(F)F)c3)C2=O)cc1` here?
The growth was 28.9%.

With `O=C(/C=C/c1ccco1)c1ccc(Nc2nc(Nc3ccc(F)cc3)nc(Nc3ccc(Cl)cc3)n2)cc1` as the compound, how does the growth read?
The growth was 62.5%.

For `CCC1(C2CCCC2)NC(=O)NC1=O` (stereo unspecified), which growth is on record?
Its growth is 99.3%.

How did the growth turn out when `COc1cc2c(cc1-c1c(C)noc1C)ncc1nc(C3CCC(F)(F)CC3)n(C3CCC(OC(F)F)CC3)c12` (stereo unspecified) was run?
The growth was 53.9%.

How did the growth turn out when `O=C1Nc2ccc(F)cc2C12Nc1cc(Cl)ccc1S2` (stereo unspecified) was run?
Its growth is 85.7%.

How did the growth turn out when `COc1cccc(-c2nn(-c3ccccc3)cc2-c2ccnc(NCCNC(=O)Nc3ccc(Cl)c(Cl)c3)c2)c1` was run?
Its growth is 0.717% (active).

Which growth does the source give for `O=C(Nc1ccccc1Cl)Oc1ccc(-c2ccccc2)cc1` here?
Its growth is 110%.

How did the growth turn out when `O=c1c2c3c(sc2n2c(-c4cn(-c5ccccc5)nc4-c4ccc(Cl)cc4)nnc2n1Cc1ccccc1)CCCC3` was run?
Its growth is 92.6%.

For `CCOC(=O)c1c2ncccc2n2c(=O)n(-c3ccccc3C)nnc12`, which growth is on record?
The growth was 92.6%.

Which growth does the source give for `C=C1C(=O)O[C@H]2[C@H]1CC/C(COC(=O)C(=O)c1c[nH]c3ccccc13)=C\CC[C@@]1(C)O[C@@H]21` here?
The growth was -88.6% (active).

With `CCCCOc1nc2ccccc2cc1C1CNC(=O)c2ccccc2N1` (stereo unspecified) as the compound, how does the growth read?
Its growth is 15.6%.

How did the growth turn out when `CCCCCCCC/C=C\CCCCCCCCOc1ccccc1CC(=O)NCC[N+](C)(C)C` was run?
Its growth is 65.8%.

`O=C1NC(=Nc2ccc(Cl)cc2)S/C1=C\c1cn(-c2ccccc2)nc1-c1ccccc1` was tested. Which growth did it give?
The growth was 63.8%.

`CC(C)(C)CC(C)(C)Nc1c(-c2ccncc2)nc2cnccn12` was tested. Which growth did it give?
The growth was 90.1%.

`Fc1ccc(CNc2c3ccccc3nc3ccccc23)cc1F` was tested. Which growth did it give?
The growth was 8.18% (active).

Which growth does the source give for `Cc1cc(NCc2cc(Nc3ccnc4cc(Cl)ccc34)ccc2F)nc(N2CCN(c3ccccc3)CC2)n1` here?
Its growth is 1.74% (active).

For `COc1ccc2c(c1)O/C(=C\c1cccc(OCC(=O)Nc3nc4ccccc4s3)c1)C2=O`, which growth is on record?
The growth was 76.5%.

`CC(CN1CCCCC1)C(=O)c1ccccc1` (stereo unspecified) was tested. Which growth did it give?
The growth was 112%.

How did the growth turn out when `CCN(CC)CCCNc1ccc(Nc2ccc(OC)cc2)cc1` was run?
The growth was 82.2%.

With `C=C1C(=O)O[C@H]2[C@H]1CC/C(CNC(=O)/C=C/c1ccc(Cl)cc1Cl)=C\CC[C@@]1(C)O[C@@H]21` as the compound, how does the growth read?
Its growth is -73.9% (active).

For `COc1cc(/C=C/C(=O)c2ccc(Nc3nc(Nc4ccc(F)cc4)nc(Nc4ccc(Cl)cc4)n3)cc2)cc(OC)c1OC`, which growth is on record?
The growth was 22.9%.

For `O=C1Nc2ccccc2/C1=C/c1cn(C(=O)c2c(Cl)cccc2Cl)c2ccccc12`, which growth is on record?
The growth was 26.1%.

`O=C(c1ccccc1)c1c(/C=C/c2ccc(Cl)cc2)nc2ccccc2c1/C=C/c1cccs1` was tested. Which growth did it give?
The growth was 95.8%.

For `CCCc1cc2c(=O)c(C(=O)OC)c[nH]c2cc1N(CC)CC`, which growth is on record?
The growth was 96.3%.

Which growth does the source give for `Clc1ccc(-c2c3ccc(=[N+]4CCCCC4)cc-3oc3cc(N4CCCCC4)ccc23)cc1` here?
The growth was -97.3% (active).

`Cc1ccccc1NC(=O)N/C(N)=N/c1nc(-c2cccc([N+](=O)[O-])c2)cs1` was tested. Which growth did it give?
Its growth is 20.6%.

Reference: PubChem BioAssay (NCI)
